The list is not random: actives were taken first. Their share in the collection is about 3.5%.
MITF primary: human MITF inhibition, primary screen | 650,000 compounds, 0.91% hits | AlphaScreen MITF homodimerization, bead proximity signal | AID 1259374 | O75030 | inhibition, % at 2.6 µM; in the data active = inhibition above about 50%
TEAD-YAP inh: TEAD-YAP interaction inhibition; HEK-TIYL cells, TEAD-Gal4/YAP UAS-luciferase luminescence; inhibition, % at 9.12 µM; 640,000 compounds, 1.4% hits; in the data active = inhibition above about 32%
GPR151 activ: human GPR151 activation | Q8TDV0 | PathHunter beta-arrestin GPR151 cells, luminescence | activation, % at 11.2 µM | 650,000 compounds, 1% hits | AID 1508602; in the data active = activation above about 4.9%
FBW7 activator: human FBW7 E3 ligase activation, primary screen; Q969H0; AlphaScreen FBW7–phospho-cyclin E peptide binding, activator screen; normalized activity (activation), % at 26.1 µM; 650,000 compounds, 0.13% hits; AID 1259310; in the data active = normalized activity above about 1.9%;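 also: purified mutant Fbw7 with reduced substrate affinity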
GPR151 conf act: confirmation of human GPR151 activators | shares compounds with GPR151 activ | GPR151 PathHunter beta-arrestin cells, luminescence, 90 min; % of EA-reagent control over plate median | activation, % at 11.2 µM | 6,700 tested, under 10 active;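 active = mean percent activation across replicates above the confirmation screen cutoff of 4.91%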
GPR119 ag: GPR119 activation, counter-screen for GPR151 activators | 6,700 compounds, 0.3% hits | AID 1508611 | activation, % at 11.2 µM | GPR119 PathHunter beta-arrestin cells, luminescence, 90 min; 0 = compound-well median, 100 = enzyme-acceptor control | shares compounds with GPR151 activ;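 active = mean percent activation in the counterscreen above 29.09%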;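 also: counterscreen on off-target GPR119 to flag nonselective hits from the GPR151 activator screen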
Target sequence (Q8TDV5 whole entry, looked up): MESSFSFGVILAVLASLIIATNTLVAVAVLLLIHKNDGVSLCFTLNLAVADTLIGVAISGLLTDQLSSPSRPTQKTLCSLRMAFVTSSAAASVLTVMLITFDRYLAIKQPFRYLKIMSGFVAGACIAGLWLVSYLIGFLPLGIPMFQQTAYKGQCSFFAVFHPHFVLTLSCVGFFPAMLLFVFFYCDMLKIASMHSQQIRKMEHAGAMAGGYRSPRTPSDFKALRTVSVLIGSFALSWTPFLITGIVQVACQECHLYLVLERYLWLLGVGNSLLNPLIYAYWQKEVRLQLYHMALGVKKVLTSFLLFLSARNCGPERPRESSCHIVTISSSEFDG
Hits are given with their value; - = inactive; . = not tested or not shown.

SMILES	MITF primary	TEAD-YAP inh	GPR151 activ	FBW7 activator	GPR151 conf act	GPR119 ag
O=C1NC(=S)S/C1=C\c1ccc(-c2ccc(C(=O)O)cc2)o1	-	-	-	-	.	.
CC(C)OC(=O)CCC/C=C\C[C@@H]1[C@@H](/C=C/[C@@H](O)CCc2ccccc2)[C@H](O)C[C@@H]1O	-	.	5.4	.	-	-
Cc1ccc(Cn2c(CN3CCCC(C)C3)nc3c2c(=O)n(C)c(=O)n3C)cc1 (configuration not stated)	-	-	4.9	-	-	-
COc1ccc(N2C(=O)NC(=O)/C(=C\c3ccc(F)cc3)C2=O)cc1	-	-	5.5	-	-	-
COc1cc(CN2CCOc3ccc(C(C)(O)CN(C)C)cc3C2)cc(OC)c1 (configuration not stated)	-	-	-	-	.	.
Cn1c(=NC(=O)CS(=O)(=O)c2ccccc2)sc2ccccc21	-	-	5.0	-	-	-
CCOC(=O)C1=C(C)N=c2s/c(=C/c3cc(Cl)ccc3O)c(=O)n2C1c1ccc(OC)c(OC)c1 (configuration not stated)	-	-	-	-	.	.
CC(C)COC(=O)Nc1nnc(C(C)C)s1	-	-	13	-	-	-
O=C(NC1CCN(Cc2ccccc2)CC1)c1cnc(NC2CCN(Cc3ccccc3)CC2)s1	-	-	-	-	.	.
COc1ccc(/C=C/C(=O)c2ccc[nH]2)cc1OC	-	-	5.8	-	-	-
O=C(Nc1ccc2oc(-c3ccccc3Cl)nc2c1)c1cc([N+](=O)[O-])ccc1Cl	-	-	-	-	.	.
COc1cc(CNc2ccccc2)cc(OC)c1OC	-	-	-	-	.	.
O=C(CCCn1c(SCc2c(F)cccc2Cl)nc2ccsc2c1=O)NCCc1ccccc1	-	-	-	-	.	.
CCC(C)c1ccc(NC(=S)NN2CCOCC2)cc1 (configuration not stated)	-	-	23	-	-	-
Cc1cc(C)n(CCNc2nncc(-c3ccc4c(c3)OCO4)n2)n1	-	-	-	-	.	.
O=C(CCC1CCCN(Cc2ccccc2O)C1)N1CCN(c2ccccn2)CC1 (configuration not stated)	-	-	-	-	.	.
CCOc1ccc(-n2c(=O)c3sccc3n(CC(=O)N(CC)CC)c2=O)cc1	-	-	-	-	.	.
Cc1nnc(NC(=O)C(C)N2CCCC2)s1 (configuration not stated)	-	-	13.7	-	-	-
COC(=O)c1nsc(Cl)c1Cl	-	-	6.8	-	-	-
C/C(=N\NC(=O)CCc1ccccc1)c1ccc(Br)cc1	-	-	5.9	-	-	-
CCOc1ccccc1N(C)C(=O)c1nn(-c2cc(OC)cc(OC)c2)c(=O)c2ccccc12	-	-	6.6	-	-	-
Cn1c(Cn2nnc(-c3ccccc3)n2)nnc1SCC(=O)Nc1ccccc1Cl	-	-	7.6	-	-	-
O=C(Cn1ncc2ccccc2c1=O)NNC(=S)NC1CC2CCC1C2 (configuration not stated)	-	-	10	-	-	-
CSCCC(NS(=O)(=O)c1ccc2c(c1)oc(=O)n2C)C(=O)Nc1ccc(C)cc1 (configuration not stated)	-	-	-	-	.	.
CN(CCO)c1ccc(/C=N/NC(=O)c2cc3c(s2)CCCC3)cc1	-	-	6.2	-	-	-
SMILES	MITF primary	TEAD-YAP inh	GPR151 activ	FBW7 activator	GPR151 conf act	GPR119 ag
CC(C)(C)c1csc2ncc(C(=O)NCc3cccs3)c(=O)n12	-	-	5.2	-	-	-
CN(C)c1cccc(Nc2cc(Nc3ccc(N4CCOCC4)cc3)ncn2)c1	-	-	5.2	-	-	-
O=C(CN1CCN(CC(=O)Nc2ccccc2F)CC1)Nc1cccc(F)c1	-	-	6.2	-	-	-
CN(CCCNC(=O)CCn1c(=O)c2cccn2c2cccnc21)C1CCCCC1	-	-	5.3	-	-	-
O=C1c2ccccc2C(=O)N1CCCO	-	-	-	-	.	.
C/C(=N/NC(=S)Nc1ccccc1)c1nnn(-c2nonc2N)c1C	-	-	-	-	.	.
CN(Cc1ccccc1)C(=O)CCC1CCN(C(=O)C(=O)c2ccccc2)CC1	-	-	5.2	-	-	-
CCC(C)NCc1nc2sc(C(=O)OC)c(C)c2c(=O)[nH]1 (configuration not stated)	-	-	-	-	.	.
COc1cccc(Nc2nc(-c3ccc(OC)c(F)c3)cs2)c1	-	-	-	-	.	.
O=C(NCc1ccc2c(c1)OCO2)c1cc(-c2ccccc2Cl)nc2ccccc12	-	-	-	-	.	.
CC(NC(=O)C(=O)NCCN(C)C)c1ccccc1 (configuration not stated)	-	-	-	-	.	.
Cc1ccccc1OCc1nc(N(C)CCN(C)C)c2cc(-c3cn[nH]c3)ccc2n1	-	-	-	-	.	.
O=C(c1nc2sccn2c1CNCC[C@@H]1C[C@@H]2C=C[C@H]1C2)N1CCCCCCC1	-	-	-	-	.	.
O=C(Cc1ccc(F)cc1)NCc1ccccc1	-	-	5.2	-	-	-
COc1ccc(-c2cnnn2-c2ccc(NC(=O)c3ccc(F)cc3)cc2)cc1	-	-	-	-	.	.
CCOc1ccccc1-n1c(=S)sc2c(=O)n(-c3ccc(F)cc3)c(SCC(=O)NCc3ccco3)nc21	-	-	5.4	-	-	-
CCCN1CCC(N(C(=O)c2ccc(N)cc2)C2CC2)CC1	-	-	-	-	.	.
CC(C)n1cnc2c(NCc3ccccc3)nc(Nc3cccc(N(C)C)c3)nc21	-	-	-	-	.	.
O=C(N/N=C/c1cccc([N+](=O)[O-])c1)c1cc(O)c(O)c(O)c1	-	-	5.7	-	-	-
COc1cc(CCC(=O)N[C@H](Cn2nc(-c3ccc(F)c(F)c3)ccc2=O)C(C)C)on1	-	-	-	-	.	.
Cn1c(=O)n(C)c2cc(/C=C\c3[nH]c(=O)[nH]c(=O)c3[N+](=O)[O-])ccc21	-	-	-	-	.	.
CCOc1ccccc1C(=O)N/N=C/c1cc(Cl)ccc1O	-	-	-	-	.	.
C=C(C)CN(CC)Cc1ccc(C(=O)NCc2cnc3ccccc3c2)c(=O)[nH]1	-	-	-	-	.	.
COc1cccc(CNC(=O)Nc2ccc(-c3cn[nH]c3)cc2N(C)CCN(C)C)c1	-	-	-	-	.	.
CCOC(=O)C1CCCN(C(=O)c2cc(S(=O)(=O)N3CCOCC3)cn2C)C1 (configuration not stated)	-	-	9.2	-	-	-
SMILES	MITF primary	TEAD-YAP inh	GPR151 activ	FBW7 activator	GPR151 conf act	GPR119 ag
COc1cc(N=Cc2c(O)n(-c3ccccc3F)c(=O)[nH]c2=O)cc(OC)c1	-	-	-	-	.	.
COc1ccc2c(CN3C(=O)C(=O)N(C4CCCC4)C3=O)cc(=O)oc2c1	-	-	10.2	-	-	-
COc1cccc(CNC(=O)C(NS(=O)(=O)c2cccc3nsnc23)C(C)C)c1 (configuration not stated)	-	-	7.1	-	-	-
CCC(=O)NC(c1nnc2n1CCN(C(=O)c1ccc(C)nc1)CC2)C(C)C (configuration not stated)	-	-	-	-	.	.
Cc1noc(C)c1-c1nc(N)c2ncn(Cc3ccc(C(F)(F)F)cc3)c2n1	-	-	5.8	-	-	-
CC1CCC2(CC1)NC(=O)N(CC(=O)NC(=O)NCc1ccccc1)C2=O (configuration not stated)	-	-	5.5	-	-	-
O=C(COc1ccc(/C=C2/NC(=O)N(c3ccccc3)C2=O)cc1Cl)Nc1ccccc1	-	-	9.0	-	-	-

Screening results from PubChem.
